Data: PubChem BioAssay (NCATS)
Results filed as inconclusive are left out. A call without a number means that no potency is given here. The source made the active and inactive calls. Unless noted, calls come from the whole dose curve; as a rule, active = well fitted curve in the direction sought with a large enough effect in the repeat runs; inconclusive = weak or mixed curves; inactive = no such curve, though single readings can be large; an effect the other way counts as inactive or inconclusive.

What follows are molecules tested against Calcium and integrin-binding protein 1 (Homo sapiens) (UniProt Q99828) (assay: Primary qHTS for Identification of Calcium Integrin Binding Protein 1 (CIB1) Competitor (AID 1508620; active = well fitted curve in the direction sought with a large enough effect; an effect the other way counts as inactive or inconclusive)). Details: CIB1-GST / FITC-alphaIIb peptide fluorescence polarization; series mostly up to 114 µM.
Calcium and integrin-binding protein 1 (Homo sapiens), sequence (Q99828 whole entry, looked up): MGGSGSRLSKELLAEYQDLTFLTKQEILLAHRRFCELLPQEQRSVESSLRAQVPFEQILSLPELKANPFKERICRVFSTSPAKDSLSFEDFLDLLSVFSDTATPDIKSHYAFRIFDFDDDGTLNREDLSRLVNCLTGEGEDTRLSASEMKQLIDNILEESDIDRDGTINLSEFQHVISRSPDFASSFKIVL
Summary of the method: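 CIB1-GST (1 uM final) and compound incubated 15 min at room temperature before adding FITC-alphaIIb peptide tracer (100 nM final). Competition for binding read by fluorescence polarization (ex 480, em 540) after another 15 min at room temperature.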
Potency is the fitted concentration of half-maximal effect.

SMILES | Potency
Cc1cc(C)c(-n2cc(C)c3c(Cl)nc(C)nc32)c(C)c1 | inactive
O=C(c1ccc(OC(F)F)c(C#Cc2ccccn2)c1)N1Cc2cccnc2C1 | inactive
CC(=O)NC[C@H]1CN(c2ccc(N3CCSCC3)c(F)c2)C(=O)O1 | inactive
O=c1nc(-c2ccccn2)sc2ccccc12 | 28.2 µM (active)
Cc1[nH]c2ccccc2c1CCNC(=O)c1cccs1 | inactive
Cc1cc(CS(=O)(=O)c2ccccc2)cc(OCc2ccc(CN3CCCC3CO)cc2)c1 (stereo not drawn) | inactive
O=C(NCCN1CCC(n2c(=O)[nH]c3ccccc32)CC1)c1ccc2ccccc2c1 | inactive
Cc1c(C(=O)NCc2cccnc2)nn(-c2ccc(Cl)cc2Cl)c1-c1ccc(Cl)cc1 | inactive
O=C(NCCCc1ccccc1)C1CCC(CNS(=O)(=O)c2cccc3nsnc23)CC1 (stereo not drawn) | inactive
CC(C)S(=O)(=O)NC[C@H](C)c1ccc(-c2ccc(CCNS(C)(=O)=O)cc2)cc1 | inactive
O=C(NCC1(c2nc(-c3ccccc3)cs2)CCOCC1)c1cccc(-c2noc(C(F)(F)F)n2)c1 | inactive
Cc1ccc(NC(=O)N2CCN(c3nc(N)nc4sc(-c5cccnc5)nc34)CC2)cc1 | inactive
Cc1cccc(CC(=O)N2CCc3c2ccc(-c2cn(C)c4ncnc(N)c24)c3F)n1 | inactive
N#Cc1cc(C2=Nc3ccc(Br)cc3NC(=O)C2)ccn1 | inactive
CCCCNc1ncc2c(-c3ccc(S(=O)(=O)N4CCOCC4)cc3)nn(C3CCC(O)CC3)c2n1 (stereo not drawn) | inactive
COC(=O)c1cc(Br)cnc1N1CCC(NC2CCCCC2)C(O)C1 (stereo not drawn) | inactive
CN1CCN(C2=Nc3ccccc3Nc3ccc(OS(=O)(=O)C(F)(F)F)cc32)CC1 | inactive
O=C(NS(=O)(=O)c1ccc(Br)s1)c1ccc(Cl)cc1Cl | inactive
Cc1cc(C)cc(-c2cnc3cc(Cl)c(-c4cccc(O)c4)cc3c2OCCCN)c1 | inactive
CCN1CCN(Cc2ccc(NC(=O)c3ccc(C)c(Oc4ccnc5[nH]ccc45)c3)cc2C(F)(F)F)CC1 | inactive

SMILES | Potency
Cc1cccc(C#Cc2cc(F)cc(C#N)c2)n1 | inactive
CN(C)CCn1cc(-c2ccc(F)cc2)c(-n2cccc2)n1 | inactive
c1cc(NC2CCNCC2)nc(-c2cnc3ccccn23)c1 | inactive
CCn1c(-c2nonc2N)nc2c(C#CCO)ncc(OCCCN)c21 | inactive
COc1cc(CCc2cc(NC(=O)c3ccc(N4CC(C)NC(C)C4)cc3)n[nH]2)cc(OC)c1 (stereo not drawn) | inactive
Cc1cc(C)nc(SCC(=O)Nc2ncc(Cc3cccc4ccccc34)s2)n1 | inactive
N#Cc1cc(CN2CCC(Nc3ncnc4sc(Cl)cc34)CC2)ccc1F | inactive
CCOC(=O)N1CCC(CN(Cc2ccc(Cl)cc2)Cc2ccc([N+](=O)[O-])s2)C1 (stereo not drawn) | inactive
CC(C)(Cc1ccccc1)NCC(O)c1ccc(O)c(NS(C)(=O)=O)c1 (stereo not drawn) | inactive
O=C(Nc1cccnn1)N1CCN(c2nccc(-c3ccc(F)c(F)c3)n2)CC1 | inactive
C[C@@H]1CCCN1CCc1cc2cc(-c3ccc(C#N)cc3)ccc2o1 | inactive
CCC(CC)Nc1nc(C)c(-c2ccc(OC(F)(F)F)cc2OC)nc1OC | inactive
CC1=C(c2ccc(NC(=O)c3c(F)cccc3F)cc2)CN(c2nccs2)CC1 | inactive
CC(C)NCCCn1c(Sc2cc3c(cc2I)OCO3)nc2c(N)ncnc21 | inactive
CC(C)(Cc1nc(-c2ccc(O)cn2)no1)C(=O)NC1=C(C(=O)O)CCCC1 | inactive
C[C@H](CN(C)C)Oc1nc(Nc2cc3cccc(Cl)c3cn2)cnc1C#N | inactive
COc1ccncc1C(=O)NC(=O)Nc1ccc(-c2ccccc2)c(C(F)(F)F)c1 | inactive
Cc1nc2c(C(F)(F)F)cccc2nc1-c1ccc(-c2cccc(S(C)(=O)=O)c2)cc1 | inactive
CCN1C(C)(C)CC(Oc2ccc(C(=O)Nc3ccc(NC(=O)Nc4cc(C(C)(C)C)on4)cc3)nc2)CC1(C)C | inactive

The molecules below were run against Cytochrome P450 2D6 (Homo sapiens) (UniProt P10635) (assay: Cytochrome P450 family 2 subfamily D member 6 (CYP2D6) small molecule antagonists: luciferase biochemical (cell-free) qHTS assay (AID 1645840; note: nearly all actives have a fitted effect of over 55% in size)). Details: P450-Glo CYP2D6 enzyme, luciferin luminescence, 1 h; series mostly up to 57.4 µM.
Cytochrome P450 2D6 (Homo sapiens), sequence (P10635 whole entry, looked up): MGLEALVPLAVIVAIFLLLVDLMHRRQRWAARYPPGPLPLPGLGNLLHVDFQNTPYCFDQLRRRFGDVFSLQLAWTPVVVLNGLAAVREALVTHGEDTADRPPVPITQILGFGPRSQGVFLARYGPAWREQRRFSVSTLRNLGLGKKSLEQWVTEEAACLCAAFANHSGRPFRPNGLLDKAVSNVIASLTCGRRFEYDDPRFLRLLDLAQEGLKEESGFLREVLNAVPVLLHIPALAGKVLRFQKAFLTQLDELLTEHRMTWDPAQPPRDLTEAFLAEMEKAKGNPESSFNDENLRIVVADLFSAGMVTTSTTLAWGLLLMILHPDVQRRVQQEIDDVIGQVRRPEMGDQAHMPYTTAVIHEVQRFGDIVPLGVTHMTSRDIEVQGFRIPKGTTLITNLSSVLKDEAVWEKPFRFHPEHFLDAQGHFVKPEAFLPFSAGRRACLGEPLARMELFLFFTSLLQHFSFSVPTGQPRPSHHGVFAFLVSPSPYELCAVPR
Summary of the method: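 P450-Glo CYP2D6 system: proluciferin substrate converted by enzyme to luciferin, read by luminescence proportional to activity. Enzyme-substrate mix with compound 10 min at room temperature, then NADPH regeneration 1 h before detection reagent.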

SMILES | Potency
Cc1cc(C)c(-n2cc(C)c3c(Cl)nc(C)nc32)c(C)c1 | inactive
O=C(c1ccc(OC(F)F)c(C#Cc2ccccn2)c1)N1Cc2cccnc2C1 | 21.3 µM (active)
CC(=O)NC[C@H]1CN(c2ccc(N3CCSCC3)c(F)c2)C(=O)O1 | inactive
O=c1nc(-c2ccccn2)sc2ccccc12 | inactive
Cc1[nH]c2ccccc2c1CCNC(=O)c1cccs1 | 23.9 µM (active)
Cc1cc(CS(=O)(=O)c2ccccc2)cc(OCc2ccc(CN3CCCC3CO)cc2)c1 (stereo not drawn) | 0.952 µM (active)
O=C(NCCN1CCC(n2c(=O)[nH]c3ccccc32)CC1)c1ccc2ccccc2c1 | 12 µM (active)
Cc1c(C(=O)NCc2cccnc2)nn(-c2ccc(Cl)cc2Cl)c1-c1ccc(Cl)cc1 | 0.213 µM (active)
O=C(NCCCc1ccccc1)C1CCC(CNS(=O)(=O)c2cccc3nsnc23)CC1 (stereo not drawn) | 10.7 µM (active)
CC(C)S(=O)(=O)NC[C@H](C)c1ccc(-c2ccc(CCNS(C)(=O)=O)cc2)cc1 | inactive
O=C(NCC1(c2nc(-c3ccccc3)cs2)CCOCC1)c1cccc(-c2noc(C(F)(F)F)n2)c1 | inactive
Cc1ccc(NC(=O)N2CCN(c3nc(N)nc4sc(-c5cccnc5)nc34)CC2)cc1 | 13.5 µM (active)
Cc1cccc(CC(=O)N2CCc3c2ccc(-c2cn(C)c4ncnc(N)c24)c3F)n1 | inactive
N#Cc1cc(C2=Nc3ccc(Br)cc3NC(=O)C2)ccn1 | 0.477 µM (active)
CCCCNc1ncc2c(-c3ccc(S(=O)(=O)N4CCOCC4)cc3)nn(C3CCC(O)CC3)c2n1 (stereo not drawn) | inactive
COC(=O)c1cc(Br)cnc1N1CCC(NC2CCCCC2)C(O)C1 (stereo not drawn) | 0.019 µM (active)
CN1CCN(C2=Nc3ccccc3Nc3ccc(OS(=O)(=O)C(F)(F)F)cc32)CC1 | 3.38 µM (active)
O=C(NS(=O)(=O)c1ccc(Br)s1)c1ccc(Cl)cc1Cl | inactive
Cc1cc(C)cc(-c2cnc3cc(Cl)c(-c4cccc(O)c4)cc3c2OCCCN)c1 | 7.56 µM (active)
CCN1CCN(Cc2ccc(NC(=O)c3ccc(C)c(Oc4ccnc5[nH]ccc45)c3)cc2C(F)(F)F)CC1 | 10.7 µM (active)

SMILES | Potency
Cc1cccc(C#Cc2cc(F)cc(C#N)c2)n1 | inactive
CN(C)CCn1cc(-c2ccc(F)cc2)c(-n2cccc2)n1 | 15.1 µM (active)
c1cc(NC2CCNCC2)nc(-c2cnc3ccccn23)c1 | 15.1 µM (active)
CCn1c(-c2nonc2N)nc2c(C#CCO)ncc(OCCCN)c21 | inactive
COc1cc(CCc2cc(NC(=O)c3ccc(N4CC(C)NC(C)C4)cc3)n[nH]2)cc(OC)c1 (stereo not drawn) | 12 µM (active)
Cc1cc(C)nc(SCC(=O)Nc2ncc(Cc3cccc4ccccc34)s2)n1 | inactive
N#Cc1cc(CN2CCC(Nc3ncnc4sc(Cl)cc34)CC2)ccc1F | 1.51 µM (active)
CCOC(=O)N1CCC(CN(Cc2ccc(Cl)cc2)Cc2ccc([N+](=O)[O-])s2)C1 (stereo not drawn) | 3.01 µM (active)
CC(C)(Cc1ccccc1)NCC(O)c1ccc(O)c(NS(C)(=O)=O)c1 (stereo not drawn) | 3.79 µM (active)
O=C(Nc1cccnn1)N1CCN(c2nccc(-c3ccc(F)c(F)c3)n2)CC1 | inactive
C[C@@H]1CCCN1CCc1cc2cc(-c3ccc(C#N)cc3)ccc2o1 | 13.5 µM (active)
CCC(CC)Nc1nc(C)c(-c2ccc(OC(F)(F)F)cc2OC)nc1OC | inactive
CC1=C(c2ccc(NC(=O)c3c(F)cccc3F)cc2)CN(c2nccs2)CC1 | inactive
CC(C)NCCCn1c(Sc2cc3c(cc2I)OCO3)nc2c(N)ncnc21 | 0.536 µM (active)
CC(C)(Cc1nc(-c2ccc(O)cn2)no1)C(=O)NC1=C(C(=O)O)CCCC1 | inactive
C[C@H](CN(C)C)Oc1nc(Nc2cc3cccc(Cl)c3cn2)cnc1C#N | 0.674 µM (active)
COc1ccncc1C(=O)NC(=O)Nc1ccc(-c2ccccc2)c(C(F)(F)F)c1 | 19 µM (active)
Cc1nc2c(C(F)(F)F)cccc2nc1-c1ccc(-c2cccc(S(C)(=O)=O)c2)cc1 | inactive
CCN1C(C)(C)CC(Oc2ccc(C(=O)Nc3ccc(NC(=O)Nc4cc(C(C)(C)C)on4)cc3)nc2)CC1(C)C | 19 µM (active)
